Data published in PubChem BioAssay (NCI).
The panel holds about 83,000 compounds, 20% with a hit somewhere; the sample as a whole holds those more often.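 96-well plates, one dose, 48 hours. Percent growth reported; active if below 10.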 Calls of active or inactive are those of the source.

These molecules were tested on SW-620 colon (assay: NCI-60 one-dose screen, 48 h (100 = growth as untreated, 0 = no growth, -100 = all killed)). Settings: 10 µM.
Description: Growth inhibition of the SW-620 human tumor cell line is measured as a screen for anti-cancer activity. Cells are grown in 96 well plates and exposed to the test compound for 48 hours. Compounds are tested at a single concentration, which is 10^-5 M for most compounds. The reported endpoint is percent growth (GI% or GIPRCNT), where numbers from 0 - 100% represent growth inhibition, and numbers from -100% - 0 represent cell death. For example, a value of 40 represents 60% growth inhibition. A value of 0 means no net growth occurred over the course of the experiment. A value of -40 indicates 40% of cells at the beginning of the experiment died by the end of the experiment. A value of -100 means all cells are dead at the end of the experiment.
NCI-60 Human Tumor Cell Lines Screen was performed using the standard one-dose NCI protocol, which is described in more detail at https://dtp.cancer.gov/discovery_development/nci-60/default.htm.
Compounds with GIPRCNT values below 10 were considered active. Activity score was based on GIPRCNT using the following formula: […]
Score is 0 for GIPRCNT values of 100 or above, 50 for GIPRCNT values of 0, and 100 for GIPRCNT values of -100.
For `O=C(CCCNC(=O)c1nc(-c2ccccc2)n(-c2ccccc2)n1)NO`, the growth was 106% (inactive).
`CCN(CC)CCOc1ccc2c(c1O)C(=O)c1ccccc1C2=O` was tested, and the growth was 67.9% (inactive).
In the case of `CCOC(=O)/C(=C(\C)N)C1CC(=O)NC1=O` (stereo not given), the growth is reported as 96.8% (inactive).
`Cc1nn(-c2ccc(-c3ccc(OC(F)(F)F)cc3)cc2)c2nc(Cc3ccccc3)nc(N)c12` was tested, and the growth was 54.4% (inactive).
With `CN1CCN(CCC(=O)Nc2cccc(-n3cc(-c4ccncc4)c(-c4ccc(Cl)c(O)c4)n3)c2)CC1` the growth was 20.9% (inactive).
`CC(=O)Nc1cc2c(cc1Cl)Cc1cc(Cl)ccc1-2` was tested, and the growth was 97.5% (inactive).
With `COc1ccccc1-n1c(-c2csc(NC(C)=O)n2)n[nH]c1=S` the growth was 105% (inactive).
`CCN(CCCNc1cc2c(c(N)c1S(=O)(=O)O)C(=O)c1ccccc1C2=O)c1ccccc1` was tested, and the growth was 113% (inactive).
`C=C1CCC2(C#N)[C@H]3[C@H](CC[C@@H]2C)[C@@H](C)C[C@@H](CC(C)(C)NC(=O)CN2CCC2=O)[C@H]13` (stereo not given in full) was tested, and the growth was 74.6% (inactive).
With `CC(C)(C)OC(=O)CN1CCc2c(sc3ncnc(N/N=C/c4cccc5ccccc45)c23)C1` the growth was 33.9% (inactive).
With `COc1ccc2c(c1)C(=O)/C(=C/c1ccc([N+](=O)[O-])o1)O2` the growth was -60.4% (active).
With `COc1cc2cc(Oc3ccc(NC(=O)c4ccccc4)cc3)c(C)nc2cc1OC` the growth was 109% (inactive).
With `O=C(CN(C1CCCCC1)C1CCCCC1)Nc1ccc(S(=O)(=O)c2ccc(NC(=O)CN(C3CCCCC3)C3CCCCC3)cc2)cc1` the growth was -48.4% (active).
With `C=CCN(CC=C)C(=O)[C@H](CC)[C@@H]1CC[C@@H](C)[C@@H]([C@H](C)[C@@H](O)[C@@H](C)C(=O)[C@H](CC)C2O[C@]3(C=C[C@@H](O)[C@]4(CC[C@@](C)([C@H]5CC[C@](O)(CC)[C@H](C)O5)O4)O3)[C@H](C)C[C@@H]2C)O1` (stereo not given in full) the growth was 12.3% (inactive).
For `CN(C)CCCN1c2ccccc2CCc2ccc(Cl)cc21`, the growth was 89% (inactive).
`CCc1ccc(C2=NN(c3ccc(S(C)(=O)=O)cc3)C(=O)CC2)cc1` was tested, and the growth was 12.4% (inactive).
`NS(=O)(=O)Oc1ccc(NC(=O)C2CCCCCC2)cc1` was tested, and the growth was 106% (inactive).
`CCN(CC)CCOc1cccc2c1C(=O)c1ccccc1C2=O` was tested, and the growth was 87.6% (inactive).
For `Cc1c(C(N)=O)sc2c1c(=O)n(Cc1ccccc1)c1nnc(-c3ccc(Br)cc3)n21`, the growth was 33.1% (inactive).
For `COc1cc(-c2nn(-c3cccc(NC(=O)NCCNC(=O)c4cccc(C(F)(F)F)c4)c3)cc2-c2ccncc2)ccc1Cl`, the growth was 36.1% (inactive).
`CCN1CCN(CCC(=O)Nc2cccc(-n3cc(-c4ccncc4)c(-c4ccc(Cl)c(OC)c4)n3)c2)CC1` was tested, and the growth was 10.3% (inactive).
For `COc1cc2cc(Oc3ccc(NC(=O)c4cccc(C(F)(F)F)c4)cc3)c(C)nc2cc1OC`, the growth was 54.8% (inactive).
With `IC(I)I` the growth was 102% (inactive).
`Cc1ccc(N=Nc2ccccc2)cc1` was tested, and the growth was 102% (inactive).
`O=C1/C=C/[C@@H](O)[C@@H]2C[C@@H](O)C[C@H]2/C=C/CCC[C@@H](C(F)(F)F)O1` was tested, and the growth was 93.9% (inactive).
For `O=C(COc1cccc(/C=C2\CSc3ccc(Cl)cc3C2=O)c1)c1ccc(Cl)cc1`, the growth was -71.6% (active).
With `COc1ccc(C(=O)CC(CC(=O)c2ccc(OC)cc2)c2c(C)nn(-c3ccccc3)c2Cl)cc1` the growth was 102% (inactive).
In the case of `CCCCC/C=C/C/C=C/CCCCCCCC1=NC(C)(C)CN1C(C)C`, the growth is reported as -70.3% (active).
With `S=C1N(c2ccccc2)CN(C2CCCCC2)CN1c1ccccc1` the growth was 104% (inactive).
With `O=C1/C=C/[C@@H](O)[C@@H]2C[C@@H](O)C[C@H]2/C=C/CCC[C@H](C(F)(F)F)O1` the growth was -23.1% (active).
With `CN(C)CCOc1ccccc1NC1=C(Cl)C(=O)C(Nc2ccccc2OCCN(C)C)=C(Cl)C1=O` the growth was -50% (active).
With `C1CN(CC2CCC(CN3CCOCC3)O2)CCO1` (stereo not given) the growth was 92.2% (inactive).
In the case of `CN(C)CCCOc1ccccc1NC1=C(Cl)C(=O)C(Nc2ccccc2OCCCN(C)C)=C(Cl)C1=O`, the growth is reported as -46.8% (active).
For `CCN1CC(CCN2CCOCC2)C(C(c2ccccc2)c2ccccc2)C1=O` (stereo not given), the growth was 106% (inactive).
In the case of `O=C1Cc2cc(CCN3CCN(c4nsc5ccccc45)CC3)c(Cl)cc2N1`, the growth is reported as 92.9% (inactive).
In the case of `COc1cc(-c2ccc(N=Nc3ccc4c(S(=O)(=O)O)ccc(N)c4c3O)c(OC)c2)ccc1N=Nc1ccc2c(S(=O)(=O)O)ccc(N)c2c1O`, the growth is reported as 109% (inactive).
For `CC(=O)N[C@H](C(=O)N[C@@H](CCCNC(=N)N)C(=O)N[C@@H](CCCCN)C(=O)N[C@@H](CCCNC(=N)N)C(=O)N[C@]1(C)CCC/C=C\CCC[C@@](C)(C(=O)N[C@@H](CC(C)C)C(=O)N[C@@H](CC(C)C)C(=O)N[C@@H](CCC(N)=O)C(=O)N[C@@H](CCC(=O)O)C(=O)N[C@@H](CCCNC(=N)N)C(=O)N[C@@H](CCC(=O)O)C(=O)N[C@@H](CC(C)C)C(=O)N[C@H](C(=O)N[C@@H](CCC(=O)O)C(N)=O)C(C)C)NC(=O)[C@H](CCCNC(=N)N)NC(=O)[C@H](CC(C)C)NC1=O)C(C)C`, the growth was 113% (inactive).
With `COc1cc2cc(Oc3ccc(NC(=O)Nc4ccc(C(F)(F)F)cc4)cc3)c(C)nc2cc1OC` the growth was 75.3% (inactive).
With `CCCCCCCCCCOC(c1ccccc1)c1ccccc1` the growth was 98.1% (inactive).
In the case of `CC(CN(C)C)Oc1ccc(OC(C)CN(C)C)c2c1C(=O)c1ccccc1C2=O` (stereo not given), the growth is reported as 27.9% (inactive).
